Assay results reported in the supplement of paper PMC12669032.

Experiments:
Assay in all cases: growth AUC relative to DMSO control (median of replicates) (fraction); higher = more growth (less inhibition), active = hit call of the paper
Conditions in all cases: 20 µM; 24 h;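 active = AUC reduced over 20% with Padj below 0.05 in at least 2 of 3 replicates; inactive = otherwise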
Akkermansia muciniphila = tested on: Akkermansia muciniphila
Outline: (§1)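 For each compound at 20 µM (1% DMSO), gut bacterial monocultures seeded at OD600 0.05 grew anaerobically in mGAM at 37 °C in round-bottom 96-well plates. Hourly OD600 readings over 24 h gave growth curves whose minimum OD was set to 0. Area under these curves was normalised to the plate median of solvent-only wells, or to row and column medians on the industrial chemical plate. Values are medians of three biological replicates grown on separate days.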

Bacteroides caccae = tested on: Bacteroides caccae
Outline: as §1

Bacteroides clarus = tested on: Bacteroides clarus
Outline: as §1

Bacteroides dorei = tested on: Bacteroides dorei
Outline: as §1

Bacteroides stercoris = tested on: Bacteroides stercoris
Outline: as §1

[1] = tested on: Bacteroides thetaiotaomicron
Outline: as §1

Bacteroides uniformis = tested on: Bacteroides uniformis
Outline: as §1

[2] = tested on: Bifidobacterium longum subsp. longum
Outline: as §1

Clostridium difficile = tested on: Clostridium difficile
Outline: as §1

Collinsella aerofaciens = tested on: Collinsella aerofaciens
Outline: as §1

Measured: growth AUC

ClC1=C(Cl)C2(Cl)C3COCC3C1(Cl)C2(Cl)Cl (stereo not given)
active: Akkermansia muciniphila 0.531
inactive: Bacteroides caccae 0.91 | Bacteroides clarus 1.11 | Bacteroides dorei 0.925 | Bacteroides stercoris 1.05 | [1] 0.871 | Bacteroides uniformis 0.916 | [2] 0.918 | Clostridium difficile 0.966 | Collinsella aerofaciens 1.02

CC(C)(C)N(NC(=O)c1ccc(Cl)cc1)C(=O)c1ccccc1
inactive: Akkermansia muciniphila 0.852 | Bacteroides caccae 0.973 | Bacteroides clarus 0.986 | Bacteroides dorei 0.983 | Bacteroides stercoris 1.02 | [1] 0.939 | Bacteroides uniformis 1.01 | [2] 1.04 | Clostridium difficile 1.11 | Collinsella aerofaciens 1.02

O=C(NC(=O)c1c(F)cccc1F)Nc1ccc(Cl)cc1
inactive: Akkermansia muciniphila 1.14 | Bacteroides caccae 1.01 | Bacteroides clarus 0.996 | Bacteroides dorei 0.998 | Bacteroides stercoris 0.974 | [1] 0.997 | Bacteroides uniformis 1.01 | [2] 0.954 | Clostridium difficile 1.01 | Collinsella aerofaciens 0.955

CCNc1nc(Cl)nc(NC(C)C)n1
inactive: Akkermansia muciniphila 1.05 | Bacteroides caccae 0.956 | Bacteroides clarus 1.01 | Bacteroides dorei 0.945 | Bacteroides stercoris 0.964 | [1] 1.01 | Bacteroides uniformis 1.01 | [2] 1.02 | Clostridium difficile 0.944 | Collinsella aerofaciens 1.04

CNC(=O)ON=C(CS(C)=O)C(C)(C)C (stereo not given)
inactive: Akkermansia muciniphila 1.08 | Bacteroides caccae 1.02 | Bacteroides clarus 0.997 | Bacteroides dorei 1.01 | Bacteroides stercoris 0.97 | [1] 1.02 | Bacteroides uniformis 1.01 | [2] 0.955 | Clostridium difficile 1.02 | Collinsella aerofaciens 1

CCCSP(=O)(OCC)Oc1ccc(Br)cc1Cl (stereo not given)
inactive: Akkermansia muciniphila 0.944 | Bacteroides caccae 0.864 | Bacteroides clarus 0.95 | Bacteroides dorei 0.985 | Bacteroides stercoris 1.17 | [1] 0.901 | Bacteroides uniformis 0.881 | [2] 1.06 | Clostridium difficile 1.03 | Collinsella aerofaciens 0.972

CNC(=O)Oc1cccc(N=CN(C)C)c1.Cl
inactive: Akkermansia muciniphila 1.18 | Bacteroides caccae 1.03 | Bacteroides clarus 1.03 | Bacteroides dorei 1.02 | Bacteroides stercoris 1.12 | [1] 1.02 | Bacteroides uniformis 0.993 | [2] 1.06 | Clostridium difficile 1.02 | Collinsella aerofaciens 1.04

CCOP(=S)(OCC)Oc1ccc(=O)n(-c2ccccc2)n1
inactive: Akkermansia muciniphila 0.918 | Bacteroides caccae 0.997 | Bacteroides clarus 0.943 | Bacteroides dorei 0.977 | Bacteroides stercoris 0.959 | [1] 0.948 | Bacteroides uniformis 0.949 | [2] 1.04 | Clostridium difficile 0.936 | Collinsella aerofaciens 0.99

Cc1cc(C)c(C2=C(OC(=O)CC(C)(C)C)C3(CCCC3)OC2=O)c(C)c1
inactive: Akkermansia muciniphila 1.2 | Bacteroides caccae 0.977 | Bacteroides clarus 1 | Bacteroides dorei 0.988 | Bacteroides stercoris 1.23 | [1] 1.05 | Bacteroides uniformis 0.958 | [2] 1.05 | Clostridium difficile 0.98 | Collinsella aerofaciens 1.02

CCOc1ccccc1OS(=O)(=O)NC(=O)Nc1nc(OC)cc(OC)n1
inactive: Akkermansia muciniphila 1.02 | Bacteroides caccae 1.05 | Bacteroides clarus 0.972 | Bacteroides dorei 1.05 | Bacteroides stercoris 0.901 | [1] 1.01 | Bacteroides uniformis 0.993 | [2] 0.967 | Clostridium difficile 1.13 | Collinsella aerofaciens 1.03

CCC(C)c1cc([N+](=O)[O-])cc([N+](=O)[O-])c1O (stereo not given)
inactive: Akkermansia muciniphila 1.07 | Bacteroides caccae 0.967 | Bacteroides clarus 0.879 | Bacteroides dorei 0.902 | Bacteroides stercoris 0.865 | [1] 0.876 | Bacteroides uniformis 0.889 | [2] 0.981 | Clostridium difficile 0.951 | Collinsella aerofaciens 0.956

CC(Oc1ccc(Oc2ccc(C(F)(F)F)cn2)cc1)C(=O)O (stereo not given)
inactive: Akkermansia muciniphila 1.17 | Bacteroides caccae 0.992 | Bacteroides clarus 1.02 | Bacteroides dorei 0.943 | Bacteroides stercoris 1.04 | [1] 1.01 | Bacteroides uniformis 0.899 | [2] 1.05 | Clostridium difficile 0.917 | Collinsella aerofaciens 0.941

CNc1cnn(-c2cccc(C(F)(F)F)c2)c(=O)c1Cl
inactive: Akkermansia muciniphila 0.94 | Bacteroides caccae 0.979 | Bacteroides clarus 1.02 | Bacteroides dorei 1.01 | Bacteroides stercoris 0.914 | [1] 0.994 | Bacteroides uniformis 0.991 | [2] 0.989 | Clostridium difficile 0.937 | Collinsella aerofaciens 1.03

CN(C)C(CSS(=O)(=O)[O-])CSS(=O)(=O)[O-].[Na+].[Na+]
inactive: Akkermansia muciniphila 0.921 | Bacteroides caccae 0.916 | Bacteroides clarus 1 | Bacteroides dorei 1.09 | Bacteroides stercoris 1.04 | [1] 0.983 | Bacteroides uniformis 1.14 | [2] 1.25 | Clostridium difficile 0.955 | Collinsella aerofaciens 0.969

CCN(CC)N=O
inactive: Akkermansia muciniphila 1 | Bacteroides caccae 1 | Bacteroides clarus 1 | Bacteroides dorei 1.04 | Bacteroides stercoris 1.04 | [1] 1.01 | Bacteroides uniformis 1 | [2] 1.05 | Clostridium difficile 1.02 | Collinsella aerofaciens 0.991

CNC(=O)O/N=C(\C)SC
inactive: Akkermansia muciniphila 0.938 | Bacteroides caccae 0.99 | Bacteroides clarus 0.981 | Bacteroides dorei 1.03 | Bacteroides stercoris 1.06 | [1] 0.988 | Bacteroides uniformis 0.988 | [2] 0.91 | Clostridium difficile 0.999 | Collinsella aerofaciens 1.03

COC[C@H](C)N(C(=O)CCl)c1c(C)csc1C
inactive: Akkermansia muciniphila 1.08 | Bacteroides caccae 1 | Bacteroides clarus 0.983 | Bacteroides dorei 0.951 | Bacteroides stercoris 0.95 | [1] 1 | Bacteroides uniformis 0.981 | [2] 1.04 | Clostridium difficile 0.976 | Collinsella aerofaciens 1

COCC(=O)N(c1c(C)cccc1C)[C@H](C)C(=O)OC
inactive: Akkermansia muciniphila 0.94 | Bacteroides caccae 1 | Bacteroides clarus 1.04 | Bacteroides dorei 1.04 | Bacteroides stercoris 1.06 | [1] 1 | Bacteroides uniformis 1.02 | [2] 1.1 | Clostridium difficile 1.02 | Collinsella aerofaciens 1.04

C#CCN1CC(=O)N(COC(=O)C2C(C=C(C)C)C2(C)C)C1=O (mixture of isomers)
inactive: Akkermansia muciniphila 0.804 | Bacteroides caccae 0.949 | Bacteroides clarus 0.936 | Bacteroides dorei 0.96 | Bacteroides stercoris 0.986 | [1] 0.952 | Bacteroides uniformis 0.962 | [2] 0.949 | Clostridium difficile 0.997 | Collinsella aerofaciens 1.02

O=c1c2cc(F)ccc2nc(-n2cncn2)n1-c1ccc(Cl)cc1Cl
inactive: Akkermansia muciniphila 0.855 | Bacteroides caccae 0.976 | Bacteroides clarus 0.979 | Bacteroides dorei 1.05 | Bacteroides stercoris 1 | [1] 0.925 | Bacteroides uniformis 0.937 | [2] 0.791 | Clostridium difficile 1.12 | Collinsella aerofaciens 1.07

CCc1cccc(C)c1N(C(=O)CCl)[C@@H](C)COC
inactive: Akkermansia muciniphila 1.13 | Bacteroides caccae 0.95 | Bacteroides clarus 0.99 | Bacteroides dorei 0.98 | Bacteroides stercoris 1.2 | [1] 0.975 | Bacteroides uniformis 1 | [2] 1.03 | Clostridium difficile 0.961 | Collinsella aerofaciens 0.963

CNC(=O)Oc1cccc2c1OC(C)(C)C2=O
inactive: Akkermansia muciniphila 1.05 | Bacteroides caccae 1.03 | Bacteroides clarus 1.03 | Bacteroides dorei 1.02 | Bacteroides stercoris 1.04 | [1] 1.02 | Bacteroides uniformis 1.05 | [2] 1.02 | Clostridium difficile 1.01 | Collinsella aerofaciens 1.01

CNC(=O)c1cc(C#N)cc(C)c1NC(=O)c1cc(Br)nn1-c1ncccc1Cl
inactive: Akkermansia muciniphila 0.947 | Bacteroides caccae 1.04 | Bacteroides clarus 0.977 | Bacteroides dorei 1.01 | Bacteroides stercoris 0.933 | [1] 0.982 | Bacteroides uniformis 0.995 | [2] 0.999 | Clostridium difficile 1 | Collinsella aerofaciens 0.981

Oc1cccc2cccnc12
inactive: Akkermansia muciniphila 0.981 | Bacteroides caccae 0.994 | Bacteroides clarus 1.01 | Bacteroides dorei 0.993 | Bacteroides stercoris 1.12 | [1] 0.984 | Bacteroides uniformis 0.988 | [2] 1.14 | Clostridium difficile 0.959 | Collinsella aerofaciens 0.963

COP(=O)(OC)OC=C(Cl)Cl
inactive: Akkermansia muciniphila 1.04 | Bacteroides caccae 1.05 | Bacteroides clarus 1.01 | Bacteroides dorei 0.984 | Bacteroides stercoris 1.17 | [1] 1.03 | Bacteroides uniformis 1.03 | [2] 1.04 | Clostridium difficile 1.05 | Collinsella aerofaciens 1.01

CS(=O)(=O)NC(=O)c1cc(Oc2ccc(C(F)(F)F)cc2Cl)ccc1[N+](=O)[O-]
inactive: Akkermansia muciniphila 1.03 | Bacteroides caccae 1.01 | Bacteroides clarus 0.955 | Bacteroides dorei 0.972 | Bacteroides stercoris 0.875 | [1] 0.993 | Bacteroides uniformis 0.992 | [2] 1.04 | Clostridium difficile 0.94 | Collinsella aerofaciens 0.951

Oc1ccc(Cc2ccc(O)cc2)cc1
inactive: Akkermansia muciniphila 0.954 | Bacteroides caccae 0.992 | Bacteroides clarus 1.03 | Bacteroides dorei 0.998 | Bacteroides stercoris 1.05 | [1] 1.02 | Bacteroides uniformis 1.01 | [2] 0.975 | Clostridium difficile 1.02 | Collinsella aerofaciens 1.01

CC1(C(=O)Nc2ccc(O)c(Cl)c2Cl)CCCCC1
inactive: Akkermansia muciniphila 0.827 | Bacteroides caccae 0.986 | Bacteroides clarus 0.954 | Bacteroides dorei 0.995 | Bacteroides stercoris 0.952 | [1] 0.94 | Bacteroides uniformis 0.962 | [2] 0.978 | Clostridium difficile 0.98 | Collinsella aerofaciens 0.995

O=c1ccc(=O)[nH][nH]1
inactive: Akkermansia muciniphila 1.2 | Bacteroides caccae 0.973 | Bacteroides clarus 1.01 | Bacteroides dorei 0.989 | Bacteroides stercoris 0.951 | [1] 1 | Bacteroides uniformis 1.05 | [2] 1.62 | Clostridium difficile 0.954 | Collinsella aerofaciens 0.92
